Bioassay records as filed in PubChem.
The sample as a whole holds a higher share of hits than the screen did.
mHTT CaM bind – mHTT-calmodulin interaction abrogation. AlphaScreen His-mHTT/GST-CaM binding, luminescence. inhibition, % at 15 µM. 190,000 compounds, 3.6% hits;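 further: 0% = both proteins with DMSO and 100% = one protein alone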
Pf apPOL block – Pf-apPOL DNA polymerase inhibition. Recombinant Pf-apPOL, molecular beacon fluorescence, 1.5 h. inhibition, % at 10 µM. 210,000 compounds, 0.25% hits. AID 1794808
Starred values were filed as active, the others as inactive; . = not tested or not shown. No stated cut-off is given here; in the data, active means inhibition above about 50%; inactive means the rest.

SMILES | mHTT CaM bind | Pf apPOL block
COCCCNC(=O)c1cccc(Cl)c1 | -7.7 | 1.1
CCC(C)c1ccc(OCCCCN2CCN(C)CC2)cc1 (centres undefined) | 54.2* | -0.9
CCn1cc(C2=CCN(C(=O)Nc3ccc(SC)cc3)CC2)c2cccnc21 | 12.4 | -5.8
COc1cccc(Nc2ncc3c(n2)CCN(Cc2ccc(OC(C)C)cc2)C3)c1 | 50.9* | -1.4
CN(C)/C=C1\C(=O)N(c2nc3ccccc3s2)N=C1c1ccccc1 | -1.0 | -9.4
O=C1NC(=Nc2ccccc2Cl)S/C1=C/c1ccc(F)cc1 | 76.0* | -4.5
CCOCCCNC(=O)c1c[nH]c2ccc(S(=O)(=O)N(C)c3ccc(Cl)cc3)cc2c1=O | 24.0 | -11.1
CC1Cc2ccccc2N1C(=O)c1ccc2nc(N3C(=O)CCC3=O)sc2c1 (centres undefined) | 52.0* | -5.0
CN(C)S(=O)(=O)c1ccc2c3c(cccc13)C(=O)N2C(=O)c1ccc([N+](=O)[O-])cc1 | -8.4 | -6.6
COc1ccc(C(=O)N2CCN(c3nc(CN4CCOCC4)cs3)CC2)cc1 | 0.9 | -3.8
C=CCn1c2ccccc2c2nnc(SCC(=O)Nc3nccs3)nc21 | 12.8 | -2.6
CCOC(=O)N1CCN(c2nc(-c3ccc(C)cc3)nc3ccccc23)CC1 | -8.0 | 1.6
COC(=O)c1cnc2nc(C)ccc2c1Nc1ccc(C)c(Cl)c1 | 77.7* | -0.4
O=C(c1ccc(Cl)cc1)N1N=C(c2ccc(Cl)cc2)CC1(O)C(F)(F)F (centres undefined) | -2.0 | -4.8
Cc1[nH]n2c(=O)cc(-c3ccccc3)nc2c1-c1ccccc1 | 10.7 | -5.3
CC(=O)Nc1ccc(SC[C@H](CC(C)C)N2CCN(CCc3ccccc3)CCC2=O)cc1 | 49.6 | -3.5
CC(=O)N1CCN(C2=Nc3ccccc3Oc3ccccc32)CC1 | 19.4 | -2.5
COc1cc(C=C2SC(=S)N(CCCCC(C(=O)O)N3C(=O)C(=Cc4ccc(O)c(OC)c4)SC3=S)C2=O)ccc1O (centres undefined) | 49.2 | 61.7*
O=C(Nc1ccc(F)cc1)C1CCc2sc(C(=O)N3CCCC3)cc2C1 (centres undefined) | -1.5 | -7.3
COc1ccc(NS(=O)(=O)c2ccc(C(C)C)cc2)cc1 | -17.1 | 10.4
Cc1cccc(OCC(=O)Nc2ccc(-c3nc4ncccc4o3)cc2)c1C | 75.0* | 0.5
NC(=O)c1c(N)sc2c1CCC2 | . | -9.4
OCC(CO)(CO)NCC(O)Cn1c2ccccc2c2ccccc21 (centres undefined) | 2.4 | 3.7
CC(=O)Nc1ccc(S(=O)(=O)Nc2ccc(C)cc2[N+](=O)[O-])cc1 | 50.7* | 0.1
O=[N+]([O-])c1ccc(N2N=C(c3ccc(O)cc3)CC2c2ccc(F)cc2)cc1 (centres undefined) | 98.0* | -6.0
SMILES | mHTT CaM bind | Pf apPOL block
N#COc1ccc(Oc2ccc(OC#N)cc2)cc1 | 96.8* | -29.4
COc1ccc(OC)c(NC(=O)N2CCCC2c2ccc(Cl)cc2)c1 (centres undefined) | 38.1 | -2.3
CCc1noc(-c2cccnc2N2CCCN(C(=O)CCc3ccc(OC)cc3)CC2)n1 | 3.3 | -3.1
O=[N+]([O-])c1cccc2c1NC(c1ccccc1Br)C1CC=CC21 (centres undefined) | 63.0* | -0.9
COc1ccc(C(=O)N2CCCC(c3nc(-c4ccc(NC(C)=O)cc4)no3)C2)c(OC)c1 (centres undefined) | 15.1 | -1.6
CCNC(=O)C(=O)Nc1ccc(C)c(Cl)c1 | -0.7 | -9.2
O=C1CC(=Nc2ccc(Br)cc2)NN1c1ccccc1 | 77.0* | -8.8
O=C1OC(c2ccc(I)cc2)=N/C1=C\c1ccccc1F | 1.0 | -2.4
CCC(=O)NC(c1ccc2c(c1)OCO2)c1cc(Cl)c2cccnc2c1O (centres undefined) | 96.0* | -1.5
Cc1ccc(-c2noc(CCN3CCN(C(C)C)CC3)n2)cc1 | -1.3 | -3.9
Cc1ccc(C)c(NC(=O)N2CCC3(CC2)Nc2cc(F)ccc2-n2cccc23)c1 | 31.2 | -5.9
Cc1onc(-c2ccccc2Cl)c1C(=O)Nc1ccc(F)c([N+](=O)[O-])c1 | 23.0 | -5.2
COc1ccccc1C(=O)N1CCC2(CC1)NC(=O)N(Cc1ccc(Cl)cc1)C2=O | 34.7 | -8.4
Cc1ccc(C2C(C#N)=C(N)Oc3c2ccc2cccnc32)cc1 (centres undefined) | 58.3* | -5.0
CCC1CN(C(=O)Nc2cc(C)ccc2C)c2ccccc2O1 (centres undefined) | 2.2 | 1.1
Cc1cc(C)c(S(=O)(=O)N=C2C=CC(=O)C=C2)c(C)c1 | 39.0 | -3.5
CC[C@H]1C(c2ccc(F)cc2)=NN(c2ccccc2)[C@@H]1CO | -58.5 | -5.7
Cc1ccc(N2NC(=O)/C(=C\c3ccc(Cl)cc3)C2=O)cc1Cl | 11.0 | 0.5
COc1cc(C2c3c(-c4ccc(F)cc4)n[nH]c3C(=O)N2c2ccccc2)ccc1O (centres undefined) | 78.0* | -1.4
COc1cccc2c1NC(c1ccc(F)cc1)C1CC=CC21 (centres undefined) | 79.0* | -2.0
COc1ccc(C(=O)N2CCC(C(N)=O)CC2)cc1[N+](=O)[O-] | 2.3 | -4.5
CCOC(=O)ON=C(C(=O)c1ccccc1)c1ccccc1 | . | 1.7
CCNC(=O)c1nc(-c2ccc(C)cc2)n2c1CCCCC2 | 6.9 | -16.3
Cc1ccc(N2NC(=O)/C(=C\c3ccc(O)c([N+](=O)[O-])c3)C2=O)cc1Cl | 33.0 | 6.2
O=C(/C=C/c1ccccc1)Nc1ccc(NC(=O)c2ccco2)cc1 | 9.6 | 4.4
